# Inconclusive results are not listed. A call without a number means that no potency is given here. Active and inactive are the calls of the source. Unless noted, the call rests on the fitted dose curve.
# Experiments:
# [1] = molecular target: Cytochrome P450 3A4 (Homo sapiens) (UniProt P08684); assay: qHTS Assay for Inhibitors and Substrates of Cytochrome P450 3A4 (AID 884; active means well fitted curve in the direction sought with a large enough effect; an effect the other way counts as inactive or inconclusive; further: potency means the concentration at half of the fitted maximal effect; nearly all actives have a fitted effect of over 50% in size); conditions: recombinant CYP3A4, Luciferin-PPXE luminescence; series mostly up to 57.1 µM
# In short: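 20 nM human CYP3A4 with 25 uM Luciferin-PPXE (at KM) in 200 mM KPO4, preincubated 10 min with compound; NADPH regeneration started a 60 min RT reaction. Luciferin detected by luminescence, normalized to 57 uM ketoconazole as full inhibition.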
# [2] = molecular target: Cytochrome P450 3A4 (Homo sapiens) (UniProt P08684); assay: qHTS Assay for Activators of Cytochrome P450 3A4 (AID 885; active means well fitted curve in the direction sought with a large enough effect; an effect the other way counts as inactive or inconclusive; further: nearly all actives have a fitted effect of over 65% in size); conditions: recombinant CYP3A4, Luciferin-PPXE luminescence, 60 min; series mostly up to 57.1 µM
# In short: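 Signal was normalized against complete inhibition by 57 uM ketoconazole. The reaction used 20nM CYP3A4 with 25uM Luciferin-PPXE, 10-min compound preincubation and a 60-min NADPH-supported step at RT.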
# [3] = molecular target: Alpha-galactosidase (Coffea arabica) (UniProt Q42656); assay: Counterscreen for Glucocerebrosidase Inhibitors: qHTS Assay for Coffee Bean alpha-Galactosidase at pH 5.9 (AID 998; active means well fitted curve in the direction sought with a large enough effect; an effect the other way counts as inactive or inconclusive); conditions: coffee bean alpha-galactosidase enzyme assay; series mostly up to 76.9 µM
# In short: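 Green coffee bean enzyme (2 nM final) was incubated with compounds (0.7 nM–77 uM) and 4-methylumbelliferyl alpha-D-galactopyranoside (80 uM) in citrate buffer pH 5.9, 20 min at room temperature. High-pH stop; fluorescence 365/440 nm; AC50 from Hill fits.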
# [4] = Inducers of the Endoplasmic Reticulum Stress Response (ERSR) in human glioma: Validation (AID 504836; active means well fitted curve in the direction sought with a large enough effect; an effect the other way counts as inactive or inconclusive); conditions: human glioma cells, ER stress response reporter; series mostly up to 38.3 µM
# In short: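 Stably transfected U87-MG human glioma cells carrying a GRP78-based luminescent sensor were seeded at 1000 cells/well, pin-dosed with compounds and incubated 16 h. Luciferase reagent was then added, and end-point luminescence was read after 10 min at room temperature.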
# [5] = qHTS for Inhibitors of the Functional Ribonucleoprotein Complex (vRNP) of Lassa (LASV) Arenavirus: LASV Primary Screen - GLuc reporter signal (AID 1347082; calls by dose curve; tested in HEK293 reporter line; further: nearly all actives have a fitted effect of over 60% in size; further: potency means the concentration at half of the fitted maximal effect); conditions: LASV minigenome vRNP, Gaussia luciferase reporter; series mostly up to 57.5 µM
# [6] = qHTS for Inhibitors of the Functional Ribonucleoprotein Complex (vRNP) of Lassa (LASV) Arenavirus: Viability assay - alamar blue signal for LASV Primary Screen (AID 1347083; calls by dose curve; tested in HEK293 reporter line; further: nearly all actives have a fitted effect of over 80% in size; further: potency means the concentration at half of the fitted maximal effect); conditions: cell viability, alamar blue fluorescence (LASV minigenome counter-screen); series mostly up to 57.5 µM
# [7] = qHTS for Inhibitors of the Functional Ribonucleoprotein Complex (vRNP) of Lymphocytic Choriomeningitis Arenaviruses (LCMV): Viability assay - alamar blue signal for LCMV Primary Screen (AID 1347085; calls by dose curve; tested in HEK293 reporter line; further: nearly all actives have a fitted effect of over 80% in size; further: potency means the concentration at half of the fitted maximal effect); conditions: alamar blue viability counter-screen, LCMV vRNP screen cells; series mostly up to 57.5 µM
# [8] = molecular target: Nucleoprotein (Lymphocytic choriomeningitis virus (strain Armstrong)) (UniProt P09992); assay: qHTS for Inhibitors of the Functional Ribonucleoprotein Complex (vRNP) of Lymphocytic Choriomeningitis Arenaviruses (LCMV): LCMV Primary Screen - GLuc reporter signal (AID 1347086); conditions: LCMV minigenome vRNP cell assay, Gaussia luciferase reporter; series mostly up to 57.5 µM; further: nearly all actives have a fitted effect of over 70% in size
# [9] = Cytotoxicity counterscreen for inhibitors of SARS-CoV-2 cell entry (AID 1645845); conditions: cell viability (SARS-CoV-2 entry assay cells); series mostly up to 57.1 µM; further: nearly all actives have a fitted effect of over 50% in size; further: potency means the concentration at half of the fitted maximal effect
# In short: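 Expi293F/hACE2 cells seeded overnight; cpd pin-transferred in DMSO, 1 h preincubation, + media, 48 h 37 C 5% CO2; ATPLite 1step luminescence; normalized to cells and no cells.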
# [10] = VSVG counterscreen qHTS to identify inhibitors of SARS-CoV-2 cell entry (AID 1645847); conditions: VSV-G pseudotyped particle entry, luciferase; series mostly up to 57.2 µM; further: potency means the concentration at half of the fitted maximal effect; nearly all actives have a fitted effect of over 65% in size
# In short: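 HEK293-ACE2 cells (Expi293F stably expressing human ACE2) were pretreated with compound for 1 h at 37 °C, then infected with MLV-based VSV-G pseudotyped particles for 48 h. Luciferase luminescence was normalized to VSV-G PP and bald PP wells.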
# [11] = molecular target: Alpha-galactosidase (Coffea arabica) (UniProt Q42656); assay: Counterscreen for Glucocerebrosidase Inhibitors: qHTS Assay for Coffee Bean alpha-Galactosidase at pH 4.5 (AID 957; active means well fitted curve in the direction sought with a large enough effect; an effect the other way counts as inactive or inconclusive); conditions: purified coffee bean alpha-galactosidase, fluorogenic substrate; series mostly up to 76.9 µM
# In short: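 AC50 values derive from Hill-equation modeling of concentration-response data, normalized to no-enzyme and full-activity controls. The pH 4.5 citrate assay used 2 nM coffee bean enzyme and 80 uM fluorogenic substrate for 20 min.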
# [12] = Validation screen for inhibitors of Lassa infection (AID 463096); conditions: Lassa virus infection, cell-based; series mostly up to 46.1 µM
# [13] = Primary qHTS to identify inhibitors of SARS-CoV-2 cell entry (AID 1645846); conditions: SARS-CoV-2 pseudovirus cell entry assay, luminescence; activity change, negative = inhibition: at 57.1 µM (top of the series) unless noted; series mostly up to 57.1 µM; further: nearly all actives have a fitted effect of over 45% in size; further: potency means the concentration at half of the fitted maximal effect
# In short: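 Luminescence readout (Bright-Glo luciferase) 48 h after pseudoparticle addition. HEK293-ACE2 cells, 1500/well; compound pre-incubation 1 h; Normalized to spike PP and bald PP.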
# [14] = molecular target: Cytochrome P450 2C9 (Homo sapiens) (UniProt P11712); assay: qHTS Assay for Inhibitors and Substrates of Cytochrome P450 2C9 (AID 883; active means well fitted curve in the direction sought with a large enough effect; an effect the other way counts as inactive or inconclusive; further: potency means the concentration at half of the fitted maximal effect; nearly all actives have a fitted effect of over 60% in size); conditions: recombinant CYP2C9, luciferin-H luminescence, 60 min; series mostly up to 57.1 µM
# In short: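 Human CYP2C9 (10nM) hydroxylated Luciferin-H (100uM, at its KM) to luciferin in 25mM KPO4. Compound was preincubated 10 min at 37C, then NADPH regeneration started a 60 min reaction at 37C. Luminescence was read after detection reagent, normalized to 57uM sulphaphenazole.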
# [15] = molecular target: Bile acid receptor (Homo sapiens) (UniProt Q96RI1); assay: qHTS assay for small molecule agonists of farnesoid X receptor signaling (AID 588527); conditions: HEK293T FXR-UAS-bla, beta-lactamase ratio, 16 h; activation: stronger effect = higher value
# In short: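 Agonist-mode beta-lactamase reporter in GeneBLAzer FXR-UAS-bla HEK293T cells, titration up to 92 uM, 16 h exposure at 37 C, CCF4 fluorescence. Response scaled to DMSO (0%) and 100 uM chenodeoxycholic acid (100%), then Hill-fitted for EC50 and efficacy.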
# [16] = qHTS profiling of the MIPE4 collection as inhibitors of Plasmodium falciparum (3D7) proliferation (AID 743344; call rule not given here); conditions: P. falciparum 3D7 in erythrocytes, SYBR Green DNA fluorescence, 72 h; at 28.5 µM (top of the series) unless noted
# In short: (§1)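 Erythrocytes infected with P. falciparum (0.3% parasitemia, 2.5% hematocrit) incubated with compounds 72 h at 37 C, 5% CO2. Lysis with saponin/Triton buffer containing SYBR Green I, overnight at room temperature in the dark; DNA fluorescence (485/535 nm) normalised to 0.29 uM artemisinin and DMSO.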
# [17] = qHTS profiling of the MIPE4 collection as inhibitors of Plasmodium falciparum (DD2) proliferation (AID 743345; call rule not given here); conditions: P. falciparum Dd2 in erythrocytes, SYBR Green DNA, 72 h; at 28.5 µM (top of the series) unless noted
# In short: as §1
# [18] = qHTS profiling of the MIPE4 collection as inhibitors of Plasmodium falciparum (DD2) proliferation (Rep 2) (AID 743346; call rule not given here); conditions: P. falciparum Dd2 in erythrocytes, SYBR Green DNA, 72 h; at 28.5 µM (top of the series) unless noted
# In short: as §1
# [19] = qHTS profiling of the MIPE4 collection as inhibitors of Plasmodium falciparum (HB3) proliferation (AID 743347; call rule not given here); conditions: P. falciparum HB3 in erythrocytes, SYBR Green DNA, 72 h; at 28.5 µM (top of the series) unless noted
# In short: as §1
# Alpha-galactosidase (Coffea arabica), sequence (Q42656 whole entry, looked up): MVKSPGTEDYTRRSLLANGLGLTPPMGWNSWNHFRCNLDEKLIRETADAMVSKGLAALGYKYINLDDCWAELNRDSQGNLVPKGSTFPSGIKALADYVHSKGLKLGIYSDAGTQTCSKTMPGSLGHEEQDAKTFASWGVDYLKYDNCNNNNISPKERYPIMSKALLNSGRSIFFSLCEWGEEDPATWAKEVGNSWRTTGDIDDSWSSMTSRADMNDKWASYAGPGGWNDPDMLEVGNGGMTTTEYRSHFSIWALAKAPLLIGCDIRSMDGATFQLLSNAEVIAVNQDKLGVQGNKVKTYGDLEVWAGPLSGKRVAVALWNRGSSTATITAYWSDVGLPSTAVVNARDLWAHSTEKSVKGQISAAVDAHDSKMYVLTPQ
# Cytochrome P450 3A4 (Homo sapiens), sequence (P08684 whole entry, looked up): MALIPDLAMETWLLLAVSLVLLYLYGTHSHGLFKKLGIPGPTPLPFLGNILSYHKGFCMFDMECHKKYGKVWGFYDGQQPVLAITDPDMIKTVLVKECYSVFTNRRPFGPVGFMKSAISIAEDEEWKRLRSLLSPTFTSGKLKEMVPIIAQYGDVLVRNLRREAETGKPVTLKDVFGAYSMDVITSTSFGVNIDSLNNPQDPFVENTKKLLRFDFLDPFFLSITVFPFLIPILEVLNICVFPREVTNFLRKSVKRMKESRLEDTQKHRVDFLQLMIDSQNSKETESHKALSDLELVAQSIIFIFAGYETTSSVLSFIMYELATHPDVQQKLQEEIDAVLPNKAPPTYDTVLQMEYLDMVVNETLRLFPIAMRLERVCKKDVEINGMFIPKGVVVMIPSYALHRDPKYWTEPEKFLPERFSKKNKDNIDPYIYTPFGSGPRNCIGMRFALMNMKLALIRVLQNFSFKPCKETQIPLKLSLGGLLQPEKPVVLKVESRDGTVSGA
# Nucleoprotein (Lymphocytic choriomeningitis virus (strain Armstrong)), sequence (P09992 whole entry, looked up): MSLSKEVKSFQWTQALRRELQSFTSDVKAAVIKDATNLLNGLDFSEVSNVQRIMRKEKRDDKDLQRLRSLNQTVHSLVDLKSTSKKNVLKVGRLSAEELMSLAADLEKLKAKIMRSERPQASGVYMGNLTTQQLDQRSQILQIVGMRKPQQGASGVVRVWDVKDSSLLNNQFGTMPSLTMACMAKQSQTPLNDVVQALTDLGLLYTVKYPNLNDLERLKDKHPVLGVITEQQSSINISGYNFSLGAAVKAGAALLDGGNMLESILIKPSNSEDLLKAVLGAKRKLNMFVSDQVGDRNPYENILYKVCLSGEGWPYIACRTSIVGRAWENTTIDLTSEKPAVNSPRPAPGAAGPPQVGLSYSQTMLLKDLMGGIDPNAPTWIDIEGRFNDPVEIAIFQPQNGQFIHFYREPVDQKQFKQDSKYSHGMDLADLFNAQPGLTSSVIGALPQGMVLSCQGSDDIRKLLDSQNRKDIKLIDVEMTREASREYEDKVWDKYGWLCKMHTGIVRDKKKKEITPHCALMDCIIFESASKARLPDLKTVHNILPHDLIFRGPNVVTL
# Bile acid receptor (Homo sapiens), sequence (Q96RI1 whole entry, looked up): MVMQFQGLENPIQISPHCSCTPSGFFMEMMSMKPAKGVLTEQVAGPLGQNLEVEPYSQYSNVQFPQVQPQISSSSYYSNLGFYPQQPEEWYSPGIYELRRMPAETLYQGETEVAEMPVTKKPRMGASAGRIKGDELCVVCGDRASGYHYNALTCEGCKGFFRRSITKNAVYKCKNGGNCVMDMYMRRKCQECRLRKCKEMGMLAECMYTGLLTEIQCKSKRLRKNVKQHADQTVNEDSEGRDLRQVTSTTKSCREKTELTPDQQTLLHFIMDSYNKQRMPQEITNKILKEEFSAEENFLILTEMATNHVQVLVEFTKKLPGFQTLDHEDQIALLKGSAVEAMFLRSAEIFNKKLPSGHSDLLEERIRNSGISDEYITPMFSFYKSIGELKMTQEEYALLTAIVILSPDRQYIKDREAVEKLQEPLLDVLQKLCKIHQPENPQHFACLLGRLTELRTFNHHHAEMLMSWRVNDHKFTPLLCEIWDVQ
# Cytochrome P450 2C9 (Homo sapiens), sequence (P11712 whole entry, looked up): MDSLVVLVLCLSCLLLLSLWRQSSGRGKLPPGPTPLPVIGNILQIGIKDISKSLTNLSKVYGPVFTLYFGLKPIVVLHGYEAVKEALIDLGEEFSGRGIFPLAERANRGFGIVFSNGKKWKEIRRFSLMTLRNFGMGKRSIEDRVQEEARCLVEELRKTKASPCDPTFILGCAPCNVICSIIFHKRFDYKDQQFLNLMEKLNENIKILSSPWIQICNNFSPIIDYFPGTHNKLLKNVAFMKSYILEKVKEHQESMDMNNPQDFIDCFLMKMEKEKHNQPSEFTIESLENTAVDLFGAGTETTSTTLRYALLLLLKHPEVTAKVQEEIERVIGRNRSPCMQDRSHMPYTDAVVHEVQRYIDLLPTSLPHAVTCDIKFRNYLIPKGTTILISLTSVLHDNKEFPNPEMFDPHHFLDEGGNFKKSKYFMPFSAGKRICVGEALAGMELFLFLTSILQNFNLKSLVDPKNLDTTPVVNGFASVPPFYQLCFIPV
structure (smiles),measurement,setting,value
Oc1ccc(-c2nc(-c3ccc(F)cc3)c(-c3ccncc3)[nH]2)cc1,Potency,[1],1 µM (active)
same,Potency,[2],inactive
same,outcome,[3],inactive
same,outcome,[4],inactive
same,Potency,[5],inactive
same,Potency,[6],inactive
same,Potency,[7],inactive
same,Potency,[8],inactive
same,Potency,[9],inactive
same,Potency,[10],3.04 µM (active)
NCCCCNCCCN,outcome,[11],inactive
same,outcome,[3],inactive
same,Potency,[12],inactive
same,outcome,[4],inactive
same,Potency,[5],inactive
same,Potency,[6],inactive
same,Potency,[7],inactive
same,Potency,[8],inactive
same,Potency,[9],inactive
CCCCCNC(=O)N1CCC(CN(Cc2ccc(Cl)cc2)Cc2ccc([N+](=O)[O-])s2)C1 (configuration not stated),Potency,[5],inactive
same,Potency,[6],inactive
same,Potency,[7],inactive
same,Potency,[8],inactive
same,Potency,[9],inactive
same,"activity change, negative = inhibition",[13],-21.9%
O=C1Nc2ccc(I)cc2/C1=C/c1cc(Br)c(O)c(Br)c1,Potency,[14],0.0794 µM (active)
same,Potency,[1],5.01 µM (active)
same,Potency,[2],inactive
same,outcome,[3],inactive
same,Potency,[12],inactive
same,outcome,[4],inactive
same,Potency,[5],inactive
same,Potency,[6],inactive
same,Potency,[7],inactive
same,Potency,[8],inactive
same,Potency,[9],inactive
same,"activity change, negative = inhibition",[13],-7.81%
Cc1csc(-c2nnc(Nc3ccc(Oc4ncccc4-c4ccnc(N)n4)cc3)c3ccccc23)c1,Potency,[5],inactive
same,Potency,[6],6.85 µM (active)
same,Potency,[7],19.3 µM (active)
same,Potency,[8],inactive
same,Potency,[13],15.8 µM (active)
O=c1c(O)c(-c2ccc(O)cc2O)oc2cc(O)cc(O)c12,outcome,[11],inactive
same,outcome,[3],inactive
same,outcome,[4],inactive
same,activation,[15],-2.26% (inactive)
same,Potency,[5],inactive
same,Potency,[6],inactive
same,Potency,[7],inactive
same,Potency,[8],inactive
same,Potency,[9],inactive
same,"activity change, negative = inhibition",[13],0.962%
O=C(NC[C@H](O)CO)c1ccncc1Nc1ccc(I)cc1F,Potency,[5],inactive
same,Potency,[6],inactive
same,Potency,[7],inactive
same,Potency,[8],inactive
same,Potency,[9],inactive
same,Potency,[13],inactive
CCN1/C(=C/C(C)=O)Sc2ccc(OC)cc21,outcome,[11],inactive
same,outcome,[3],inactive
same,Potency,[12],inactive
same,outcome,[4],inactive
same,Potency,[5],inactive
same,Potency,[6],inactive
same,Potency,[7],inactive
same,Potency,[8],inactive
same,Potency,[9],inactive
same,"activity change, negative = inhibition",[13],-1.33%
COC1CCC(N(C(=O)C2CCC(C)CC2)c2cc(C3=CCCCC3)sc2C(=O)O)CC1 (configuration not stated),"parasite growth, % of DMSO control",[16],31.6%
same,"parasite growth remaining, % of DMSO control (lower = more inhibition)",[17],61.5%
same,"parasite growth, % of control (lower = inhibition)",[18],44.7%
same,Potency,[5],inactive
same,Potency,[6],inactive
same,Potency,[7],inactive
same,Potency,[8],inactive
same,Potency,[9],inactive
same,"activity change, negative = inhibition",[13],1.37%
NC(=O)c1cccc(N)c1,outcome,[11],inactive
same,outcome,[3],inactive
same,Potency,[12],inactive
same,outcome,[4],inactive
same,Potency,[5],inactive
same,Potency,[6],inactive
same,Potency,[7],inactive
same,Potency,[8],inactive
same,Potency,[9],inactive
same,Potency,[13],inactive
C[C@@H](c1ncncc1F)[C@](O)(Cn1cncn1)c1ccc(F)cc1F,"parasite growth, % of DMSO control",[16],65.8%
same,"parasite growth remaining, % of DMSO control (lower = more inhibition)",[17],104%
same,"parasite growth, % of control (lower = inhibition)",[18],115%
same,"growth, % of control",[19],94.6%
same,Potency,[5],inactive
same,Potency,[6],inactive
same,Potency,[7],inactive
same,Potency,[8],inactive
same,Potency,[9],inactive
same,"activity change, negative = inhibition",[13],-26.1%
CC1(COc2ccc3c(c2)ncn3-c2ccc3cccc(N4CCC(N)CC4)c3n2)COC1,Potency,[5],0.0544 µM (active)
same,Potency,[6],inactive
same,Potency,[7],inactive
same,Potency,[8],inactive
same,Potency,[9],28.2 µM (active)
same,Potency,[13],10 µM (active)
CCC(C)N(C)C(=O)c1cc2ccccc2c(-c2ccccc2Cl)n1 (configuration not stated),Potency,[12],inactive
same,outcome,[4],inactive
same,Potency,[5],inactive
same,Potency,[6],inactive
same,Potency,[7],inactive
same,Potency,[8],inactive
same,Potency,[9],inactive
same,"activity change, negative = inhibition",[13],4.18%
O=C1c2cccc(O)c2C(=O)c2c(O)cc(CO)cc21,activation,[15],4.08% (inactive)
same,"parasite growth, % of DMSO control",[16],321%
same,"parasite growth remaining, % of DMSO control (lower = more inhibition)",[17],99.1%
same,"parasite growth, % of control (lower = inhibition)",[18],97.1%
same,"growth, % of control",[19],568%
same,Potency,[5],inactive
same,Potency,[6],inactive
same,Potency,[7],inactive
same,Potency,[8],inactive
same,Potency,[9],inactive
same,"activity change, negative = inhibition",[13],-12.6%
O=C1NC(=O)/C(=C/c2ccc(-c3ccc(F)cc3O)o2)S1,outcome,[4],inactive
same,Potency,[5],inactive
same,Potency,[6],inactive
same,Potency,[7],inactive
same,Potency,[8],inactive
same,Potency,[9],inactive
same,Potency,[13],inactive
O=C(CO)N1CCC(c2[nH]nc(-c3ccc(Cl)cc3)c2-c2ccncn2)CC1,Potency,[5],inactive
same,Potency,[6],inactive
same,Potency,[7],inactive
same,Potency,[8],inactive
same,Potency,[9],inactive
same,"activity change, negative = inhibition",[13],-14.2%
Cn1cnc2c(F)c(Nc3ccc(Br)cc3F)c(C(=O)NOCCO)cc21,Potency,[5],inactive
same,Potency,[6],inactive
same,Potency,[7],inactive
same,Potency,[8],inactive
same,Potency,[9],inactive
same,"activity change, negative = inhibition",[13],-25.1%
CCNC(=O)[C@H]1O[C@@H](n2cnc3c(N)nc(NCCc4ccc(CCC(=O)O)cc4)nc32)[C@H](O)[C@@H]1O,Potency,[5],inactive
same,Potency,[6],inactive
same,Potency,[7],inactive
same,Potency,[8],inactive
same,Potency,[9],inactive
same,Potency,[13],inactive

# Reference: PubChem BioAssay (NCATS)
